Measurements taken from PubChem BioAssay AID900 (National Center for Advancing Translational Sciences (NCATS), 2007).
Several values for one entry are separate records, joined by “and”; a condition that tells them apart may be missing. Equal entries are not always repeated. The whole screen tested about 75,000 compounds, of which about 20 (0.03%) were called active. Not shown: some 1% with an inconclusive outcome. Calls come from the whole dose curve; as a rule, active = well fitted inhibition curve with a large enough effect; inconclusive = small, poorly fitted or top-dose-only effect; inactive = flat fitted curve, though single readings scatter. A selection follows.

What follows are compounds tested against Caspase-1 (Homo sapiens) (UniProt P29466) (assay: qHTS Assay for Allosteric/Competitive Inhibitors of Caspase-1). Details: Caspase-1 enzyme, Ac-WEHD-AFC fluorogenic rate; series mostly up to 57.5 µM.
Text: NIH Molecular Libraries Screening Centers Network [MLSCN]
NIH Chemical Genomics Center [NCGC]
PI Name: Dr. James Wells,
Dr. Enrique Perez-Paya, Dr.Janice Williams, Dr. Dennis Wolan, a person
The caspases (Cysteine Aspartyl Protease) comprise a related family of 14 dimeric proteases that are critical mediators of apoptosis (programmed cell death) and inflammation. The caspases represent an important class of drug targets for stroke, ischemia, cancer and inflammatory diseases. […] One goal of this project was to identify compounds that act as allosteric inhibitors via stabilizing the procaspase form of the enzyme. Previous work in Well's laboratory has shown that such allosteric inhibitors can be identified and these act by binding at the dimer interface of enzyme (Hardy, Lam et al., 2004).
The biochemical assay was configured using purified caspase 1 at a high enzyme concentration to promote formation of the homodimers and thus facilitate the identification of allosteric inhibitors. The overall goal was to identify reversible inhibitors with better drug-like properties than the currently available set of aspartyl-containing peptidomimetics that covalently bind the active site. Caspase 1 was assayed using the profluorescent substrate Ac-WEHD-AFC. After initiation of the assay with substrate the plates were rapidly read using an automated robotic system (Kalypsys, Inc.) to maintain consistent timing. A kinetic mode of detection was used where the initial rate was collected (estimated final product formation was ~10%). Compounds were screened as a concentration-titration series that ranged from 57 uM to 0.7 nM. Below is the protocol used for caspase 1.
NCGC Assay Protocol Summary:
Caspase 1 was prepared in buffer (50 mM HEPES pH 7.5, 50 mM KCl, 200 mM NaCl, 10 mM DTT, 0.1% CHAPS) at a concentration of 66.6 nM and 3 uL was dispensed to all wells using black solid Kalypsys 1536-well plates. 20 nL of DMSO containing compounds was added using a pin-tool (Kalypsys Inc.) to columns 5-48. Then 20 nL of DMSO solution from a control plate was added to columns 1-4. Controls were: Column 1, 16 point titration with each concentration in duplicate (1:1 dilutions in DMSO; final starting concentration was 57 uM) of the caspase 1 inhibitor Ac-WEHD-CHO (Alexis Biochemicals); Column 2, a 16 point titration with each concentration in duplicate of the free AFC fluorophore prepared in DMSO (Alexis Biochemicals), final starting was 40 uM; Column 3 neutral (DMSO only) control; Column 4: DMSO alone, to serve as a negative control (no substrate was added). Then 1 uL of 20 uM the substrate Ac-WEHD-AFC (Alexis Biochemicals) prepared in the same buffer was dispensed to all wells except columns 2 and 4 and the plates were immediately transferred (< 1 min) to the Viewlux. The plates were then exposed using 405 nm excitation/520 nm emission filters for 4 sec and read at 20 sec intervals for 3 min. Final enzyme concentration was 50 nM and the final substrate concentration was 5 uM.
Concentration-response curves were fitted to the data calculated from slope of the linear regression of fluorescent intensity versus time (the rate). The concentration-effect curves were then classified based on curve quality (r2), response magnitude and degree of measured activity. […] Inconclusive compounds had appreciable concentration-dependent effects on both the measured rate and the interpolated basal fluorescence intensity at the start of the reaction but where the basal fluorescent intensity was marginal (e.g. < 10-fold). Inconclusive compounds also encompass highly fluorescent compounds (>100-fold increases in fluorescent intensities values relative to controls) where artificial concentration-dependent decreases in the rate occurred at high compound concentrations due to fluorescent interferences.
Keywords: Caspase 1, proteases, profluorescent, MLSMR, MLSCN, NIH Roadmap, qHTS, NCGC

Activity change, negative = inhibition, inactive:
O=C(Oc1cc(OC(=O)c2ccccc2)c2c(c1)OC(c1ccc(OC(=O)c3ccccc3)c(OC(=O)c3ccccc3)c1)[C@@H](OC(=O)c1ccccc1)C2)c1ccccc1 (stereo not given in full)
O=C(/C(=N\O)n1cncn1)c1ccc(Br)cc1Br
CCC1(C)CC(=O)NC1=O (stereo not given)
Cc1c(S(=O)(=O)O)oc2c1C(=O)C(=O)c1c-2ccc2c1CCCC2(C)C
Cc1ccc(Cc2nc(-c3cccc(C)c3)no2)cc1
N#CCC(=O)NC(=O)NCC1CC1
CCCCC/C=C/C=C/C=O
Cc1noc(C)c1CSc1nnc2ccc3ccccc3n12
COc1ccc(/C=C/C(=O)c2ccc(OC)cc2O)cc1 -5.59% [at 11.5 µM]
CCC(CCC(C)C1CCC2C3CC=C4CC(O)CC[C@@]4(C)C3CC[C@@]12C)C(C)C (stereo not given in full)
Nc1nc2nc(Cl)[nH]c2c(=O)[nH]1
COc1ccc(N2C(=O)C3CCCN3C2c2cccc(OC)c2)cc1 (stereo not given)
COc1ccccc1OCCNCC(O)COc1cccc2[nH]c3ccccc3c12 (stereo not given)
Clc1ccc(C2[C@H]3CN(CC4CCCCC4)[C@H](c4ccccc4)C34CC2(c2cccnc2)C4)cn1 (stereo not given in full)
COC1C[C@@H](O[C@@H]2C(C)C(=O)OC(C)C(C)C(O)C(C)C(=O)[C@@]3(CO3)CC(C)C(OC3OC(C)CC(N(C)C)C3O)C2C)OC(C)[C@@H]1O (stereo not given in full)
COc1ccc(C2C(C#N)=C(N)Oc3cc(N)ccc32)cc1OC (stereo not given)
CO[C@@H]1COC(=O)[C@H](Cc2ccccc2)NC(=O)C/C=C\[C@@H](C)[C@H](OC)COC(=O)[C@@H](C)NC(=O)C/C=C\[C@H]1C 0.468% [at 11.5 µM] and -0.511% [at 11.5 µM]
C=C(C)C1CC=C(CO)CC1 (stereo not given)
C[C@@H]1O[C@@H](OC[C@H]2O[C@@H](Oc3c(-c4cccc(O)c4O)oc4cc(O)cc(O)c4c3=O)[C@H](O)[C@@H](O)[C@@H]2O)[C@H](O)[C@H](O)[C@H]1O
BrC1C(Br)C(Br)C(Br)C(Br)C1Br (stereo not given)
CC1(C)OC(C(O)(c2ccccc2)c2ccccc2)C(C(O)(c2ccccc2)c2ccccc2)O1 (stereo not given) -8.99% [at 11.5 µM]
CCOc1ccc(Cn2nnc(C(=O)NCc3ccccc3)c2N)cc1
CC1C(O)CC2C(C(=O)O)=CO[C@@H](O[C@H]3OC(CO)C(O)C(O)C3O)C21 (stereo not given in full)
Cc1cccc2c3c(ccc12)C1=C(C(=O)C3=O)C(C)CO1 (stereo not given)
C[C@@H]1CC[C@H]2[C@H](C)[C@H]3[C@H](C[C@H]4[C@@H]5CC=C6C[C@@H](O)CC[C@@]6(C)[C@@H]5C[C@@H](O)[C@]34C)N2C1 -2.52% [at 11.5 µM]
